Source: PubChem
ELG1 genotox: qHTS screen for small molecules that induce genotoxicity in human embryonic kidney (HEK293T) cells expressing luciferase-tagged ELG1; HEK293T ELG1-luciferase reporter, luminescence, 16 h; Potency, µM (series often up to 46 µM), inactives show at the highest dose activity change, positive = activation, actives largely listed as activators; actives 1.3% (n = 330,000); further: % of control where 0% means no effect; nearly all actives have a fitted effect of over 60% in size
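ELG1-luciferase HEK293T cells, 2,000/well; compound pinned in; 16 hr, 37 °C, 5% CO2; ONE-Glo, 30 min RT; luminescence on CCD imager.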
Rab9 promoter act: qHTS Assay for Rab9 Promoter Activators | Potency, µM (series often up to 9.22 µM), for the others: at the top dose activation, negative = inhibition, actives largely listed as activators | actives 2.8% (n = 320,000) | Huh7 Rab9 promoter-luciferase reporter, luminescence, 24 h; further: % of control where 0% means no effect; nearly all actives have a fitted effect of over 60% in size
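Using Huh7 cells stably transfected with Rab9 promoter–luciferase, compounds were incubated 24 h at 37 °C, 5% CO2; luciferase luminescence was read 10 min after reagent addition.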
SMN2 splice up: qHTS Assay for Enhancers of SMN2 Splice Variant Expression; HEK293 SMN2-luciferase splicing reporter, luminescence, 30-36 h; Potency, µM (top dose mostly 46.1 µM), for inactives: top-dose activity change, positive = activation, hits mostly activators; actives 2.8% (n = 210,000); further: % of control where 0% means no effect; nearly all actives have a fitted effect of over 55% in size
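HEK293 cells carry an SMN2 minigene-luciferase reporter in which exon 7 inclusion puts luciferase in frame. Cells were seeded at 2000 cells/well, attached for 10-12 hours, then exposed to compounds for 30-36 hours at 37C before ONE-Glo luminescence.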
NPC1 promoter act: qHTS Assay for NPC1 Promoter Activators. Huh7 NPC1 promoter luciferase reporter, 24 h. Potency, µM (titrated, usually from 9.22 µM), for the others: at the highest dose activation, most hits filed as activators. actives 2.4% (n = 320,000). AID 485313, 2010; further: % of control where 0% means no effect; nearly all actives have a fitted effect of over 60% in size
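Stable NPC1-promoter luciferase Huh7 line; cpd (DMSO) 24 h, 37 °C, 5% CO2; Amplite luciferase reagent 10 min RT; luminescence readout. qHTS format.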
FLuc modulator: qHTS profiling assay for firefly luciferase inhibitor/activator using purifed enzyme and Km concentrations of substrates (counterscreen for miR-21 project); Luciferin 4-monooxygenase (Photinus pyralis), P08659; AID 588342, 2011; purified FLuc, Km substrates, luminescence inhibition; actives 6.9% (n = 360,000); Potency, µM (series often up to 57.5 µM), without a hit: at the top dose activity change, negative = inhibition, usual class: inhibitors;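 further: plate controls were vehicle for no effect and reference inhibitor for full effect; nearly all actives have a fitted effect of over 55% in size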
Target sequence (P08659 whole entry, looked up): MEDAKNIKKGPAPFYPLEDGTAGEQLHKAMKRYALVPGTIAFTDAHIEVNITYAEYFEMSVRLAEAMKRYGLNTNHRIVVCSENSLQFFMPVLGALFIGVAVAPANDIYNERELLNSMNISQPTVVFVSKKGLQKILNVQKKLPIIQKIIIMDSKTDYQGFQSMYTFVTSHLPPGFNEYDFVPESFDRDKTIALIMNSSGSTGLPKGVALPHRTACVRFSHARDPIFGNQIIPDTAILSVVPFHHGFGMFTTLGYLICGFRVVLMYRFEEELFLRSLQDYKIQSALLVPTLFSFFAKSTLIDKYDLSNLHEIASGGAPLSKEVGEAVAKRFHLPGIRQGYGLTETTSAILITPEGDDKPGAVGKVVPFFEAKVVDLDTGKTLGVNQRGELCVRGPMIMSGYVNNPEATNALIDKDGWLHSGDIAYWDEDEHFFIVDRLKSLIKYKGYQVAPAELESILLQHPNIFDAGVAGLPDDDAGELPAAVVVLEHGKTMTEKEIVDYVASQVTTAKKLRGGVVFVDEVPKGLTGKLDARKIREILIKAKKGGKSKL
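Purified P. pyralis luciferase, 10 nM final, with Km-level 10 uM D-luciferin and 10 uM ATP in 50 mM Tris acetate pH 7.5, 10 mM Mg acetate, 0.01% Tween-20, 0.05% BSA; 6-point qHTS titration about 60 µM downward; luminescence read.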
The depositor's hits bear a star; ? = inconclusive; nt = no result given. The list is not random: actives were taken first. Their share in the collection is about 7.4%. The call rests on the fitted dose curve; in most records, active means well fitted curve in the direction sought with a large enough effect; inconclusive means small, poorly fitted or top-dose-only effect, or another doubt; inactive means no such curve, though single readings can be large; an effect the other way counts as inactive or inconclusive. Potency means the concentration at half of the fitted maximal effect.

SMILES | ELG1 genotox | Rab9 promoter act | SMN2 splice up | NPC1 promoter act | FLuc modulator
CCN(C(=O)CSc1nnc(CNc2cccc(OC)c2)n1C1CCCCC1)C1CCS(=O)(=O)C1 (centres undefined) | 0.3% | 11.2% | nt | -1.1% | -1.3%
Cc1ccsc1/C=N/NC(=O)c1ccccn1 | ? | 2.51µM* | 11.2µM* | 2µM* | 8.49µM*
Cc1c(C(=O)Nc2ccc3c(c2)OCO3)oc2ccccc12 | 2.59µM* | 2.24µM* | nt | 2µM* | 1.9µM*
Cc1ccc(C=Nc2ccccc2C#N)s1 | 9.3% | -0.3% | 3.2% | 0.2% | 1.35µM*
C(=N\N=C\c1ccccn1)/c1ccccn1 | -1.5% | -1.9% | nt | 0.4% | 12µM*
Cc1ccsc1/C=C/c1ccc2cccc(O)c2n1 | 9.2µM* | 3.55µM* | ? | ? | 2.69µM*
O=C(NC(=S)Nc1ccccn1)c1cncc(Br)c1 | 10.5% | ? | -25.2% | ? | 15.1µM*
CS(=O)(=O)N1CCN(c2ccc(NC(=O)c3cc4ccccc4o3)cc2)CC1 | ? | ? | nt | ? | -13.1%
COC(=O)c1ccc(NC(c2ccc(Cl)cc2)P(=O)(OC)OC)cc1 (centres undefined) | 3.7% | -1.4% | -4.7% | -2.0% | 26.9µM*
CC(=O)N=C(N)Sc1nc2ccccc2[nH]1 | ? | 3.98µM* | 12.6µM* | 2.51µM* | 15.1µM*
CC1=Nc2ccc(C)cc2/C1=C/c1c(N)n2c(S(=O)(=O)C(C)C)nsc2nc1=O | -3.3% | 2.8% | 20.0% | 1.1% | ?
c1ccc(-c2nn[nH]n2)cc1 | 0.4% | -0.8% | nt | -1.6% | 4.1%
CC1CCC/C(=C\Nc2ccccc2C(=O)O)C1=O (centres undefined) | 12.2% | 0.1% | 13.5% | 19.5% | 23.9µM*
Cc1cccc(C(=O)n2c(=S)nc3cc(C)ccn32)c1 | 0.461µM* | 0.251µM* | nt | 0.562µM* | 0.19µM*
Cc1cc(NC(=O)CCn2c(=O)c3cccn3c3cccnc32)ccc1Br | nt | nt | nt | nt | 2.9%
COc1ccc(-c2cc3nc(C)c(CCC(=O)N4CCN(c5cc(C)ccc5C)CC4)c(C)n3n2)c(OC)c1 | nt | nt | 6.7% | nt | 1.6%
O=C(Nc1onc2c1CCCC2)c1ccc(Cl)cc1 | nt | nt | 8.91µM* | nt | 1.9µM*
Cc1ccc(SCCN2CCC(C(C)(C)C)CCC2=O)cc1 (centres undefined) | 10.6% | 21.5% | nt | 20.2% | ?
CN(C)c1ccc(-c2nnn(CC(=O)Nc3ccccc3N3CCOCC3)n2)cc1 | -1.8% | 8.6% | -12.5% | 29.7% | 26.9µM*
Cc1nc2ccccc2c(=O)n1-c1ccc(NC(=O)C(F)(F)F)cc1 | nt | nt | nt | nt | -4.4%
Cc1ccc(CSc2nnc(NC(=O)C3=COCCO3)s2)cc1 | 9.3% | 2.7% | nt | 10.3% | 26.9µM*
Nc1nc(C2CC2)c(Sc2sc(N)nc2C2CC2)s1 | -6.4% | -3.5% | 15.8µM* | 0.9% | -1.3%
COc1ccc(Cl)cc1NC(=O)Nc1cc(C)on1 | 1.3µM* | 0.501µM* | nt | 1.41µM* | 6.01µM*
Cc1nc(-c2noc(-c3ccccc3Cl)n2)c(C(F)(F)F)o1 | 17.7% | 28.8% | nt | ? | 15.1µM*
N#CC(c1ccc(Cl)cc1)c1cccc(Cl)n1 (centres undefined) | 6.8% | -5.9% | -15.0% | -0.8% | 4.9%
SMILES | ELG1 genotox | Rab9 promoter act | SMN2 splice up | NPC1 promoter act | FLuc modulator
COc1ccc(C(C#N)Nc2ccccc2)cc1 (centres undefined) | 8.2% | -0.9% | nt | -3.4% | 1.2%
CC1CCCCN1C(=O)c1cc(-c2ccc(Br)cc2)on1 (centres undefined) | nt | nt | 7.6% | nt | ?
COc1ccc(NC(=O)CN2C(=O)CC(c3ccco3)Sc3ccccc32)cc1OC (centres undefined) | nt | nt | -22.5% | nt | -0.8%
COCCn1c(C)cc(/C=C2/SC(=O)N(CC(=O)N3CCCC3)C2=O)c1C | 17.0% | 15.6% | nt | 2.0% | 19µM*
O=C(Nc1ccc(C(=O)N2CCCCC2)cc1)c1cccs1 | ? | 13.3% | nt | 13.8% | ?
CCCOc1ccc(-c2cnc(N)s2)cc1 | ? | 3.16µM* | 17.8µM* | ? | 10.7µM*
O=C(Nc1cccc(F)c1)N1CCC2(CC1)CCN(C(=O)c1ccco1)CC2 | nt | nt | -14.6% | nt | nt
C=CCn1cnc2c(sc3nc(C)cc(C)c32)c1=O | ? | 19.0% | nt | 6.2% | 16.9µM*
COc1ccc(N2CC(NC(=O)N3CCc4ccccc43)CC2=O)cc1OC (centres undefined) | 12.1% | 0.8% | 28.3% | -3.5% | -1.0%
COc1ccc(C(=O)/C=C/c2ccc(OC)cc2OC)c(O)c1 | ? | ? | nt | ? | 3.01µM*
O=C(NCCC1=CCCCC1)c1ccc2c(c1)N(Cc1ccccc1F)C(=O)c1ccccc1S2=O (centres undefined) | nt | nt | 9.9% | nt | -2.5%
Cc1nc2ccc(Cc3ccc4nc(C)[nH]c4c3)cc2[nH]1 | -3.7% | -4.7% | -7.8% | 0.8% | ?
CC(C)c1ccc(Nc2nnc(SCC(=O)Nc3ncc(S(=O)(=O)c4ccc([N+](=O)[O-])cc4)s3)s2)cc1 | ? | 1.41µM* | 22.4µM* | 2.82µM* | 0.849µM*
Cc1ccc(-c2cc(C(=O)Nc3c(C(=O)c4ccc(C)c(F)c4)oc4ccccc34)no2)cc1 | nt | nt | nt | nt | -0.8%
Clc1ccccc1-c1nc(-c2ccncc2)no1 | 10.3µM* | 1.26µM* | ? | 3.98µM* | 6.75µM*
Cc1cc(C)n(-c2ncccc2[N+](=O)[O-])n1 | -0.2% | -4.7% | nt | -0.3% | 0.9%
N#CC(C(=O)Nc1cccc(Cl)c1)=C1Nc2ccccc2N1 | 4.4% | 2.5% | 26.8% | 10.6% | 4.0%
CC1CCC(NC(=O)c2ccc3c(c2)OCO3)CC1 (centres undefined) | 0.461µM* | 0.447µM* | nt | 0.316µM* | 2.69µM*
CC(=O)CSc1nc2ccccc2s1 | 15.1% | 25.8% | 8.0% | 19.5% | -13.9%
Cc1n[nH]c(=S)n(/N=C/c2cccs2)c1=O | -0.7% | 1.3% | nt | -2.7% | 2.6%
COc1ccc(N2CCN(S(=O)(=O)CCNC(=O)/C=C/c3ccccc3)CC2)cc1 | 0.2% | -2.2% | nt | -0.1% | 8.5%
COc1ccc2c(c1OC)C(=O)N(c1nccs1)C2 | 18.4µM* | ? | 12.6µM* | ? | 15.1µM*
COCCCNc1oc(/C=C/c2cc(OC)c(OC)c(OC)c2)nc1C#N | nt | nt | ? | nt | -1.2%
COc1ccc(C2c3[nH]c4ccccc4c3CCN2C(=O)Cc2nonc2C)c(F)c1 (centres undefined) | 9.6% | ? | nt | 19.8% | 4.78µM*
Cc1nc(C(=O)Nc2ccccc2)sc1C(=O)Nc1ccccc1 | 19.4% | 3.55µM* | nt | 3.55µM* | 13.5µM*
